Experimental data published in PubChem BioAssay AID720541 (National Center for Advancing Translational Sciences (NCATS), 2013).
About 420 (32%) of roughly 1,300 compounds were called active. Roughly 32% stayed inconclusive and do not appear here. Calls follow the shape of the dose curve; as a rule, active = well fitted inhibition curve with a large enough effect; inconclusive = small, poorly fitted or top-dose-only effect; inactive = no such curve, though single readings can be large or run the other way. The list shows a part of the results. A call without a number means that no potency is given here.

The compounds below were run against C-terminal-binding protein 1 (Homo sapiens) (UniProt Q13363) (assay: qHTS for Inhibitors of the Phosphatase Activity of Eya2: Carboxyl-terminal binding protein (CtBP) Counterscreen for Cherry-picked Compounds). Settings: purified protein-protein binding, AlphaScreen, 3 h; series mostly up to 46.1 µM.
Outline: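 AlphaScreen using 25 nM GST-E1A with 25 nM CtBP-6xHIS; compounds at 2.5 nM–46 uM final, 2 h at room temperature, then donor/acceptor beads (20 ug/mL) for 1 h in the dark. Signal normalized to E1A peptide inhibitor (maximum inhibition) and DMSO.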
Also: nearly all actives have a fitted effect of over 65% in size.
Potency is read from the fitted curve at half-maximal effect.

SMILES	Potency
CCOc1cc(C=NNC(=O)c2cccc(S(=O)(=O)N3CCCC3)c2)ccc1O	7.57 µM (active)
Cc1nc([N+](=O)[O-])cn1CC(O)c1ccc2c(c1)OCO2 (stereo not drawn)	inactive
CCOc1cccc(CN2CCC(CCC(=O)NC3CC3)CC2)c1O	inactive
N#Cc1ccc(C(=O)N2CCC3CC2c2cc(-c4ccccc4)ccc23)cc1 (stereo not drawn)	inactive
CN(C)S(=O)(=O)c1cccc(NC(=O)COc2ccccc2C(=O)Nc2ccccc2)c1	10.7 µM (active)
O=C(CCn1c(=O)oc2ccccc21)NCc1ccc2c(c1)OCO2	inactive
O=C(CSc1nc2ccccc2n1CCc1ccccc1)c1ccc(O)c(O)c1	inactive
COC(=O)c1ccc(OC(=O)c2cccnc2)cc1	inactive
O=C(CSc1nnc2c(Cl)cc(Cl)cn12)NC1CCS(=O)(=O)C1 (stereo not drawn)	inactive
O=C(CC(=O)c1c(F)cccc1Cl)c1ccccc1O	inactive
COC(=O)c1cc2c(ccc3ccccc32)oc1=O	12 µM (active)
O=c1nc2c(O)cccn2c2c1c(=O)[nH]c1ccccc12	3.79 µM (active)
O=[N+]([O-])c1ccc(/C=C2\C=Cc3ccccc32)cc1	7.57 µM (active)
CC(C)S(=O)(=O)c1cnc(-c2ccccn2)nc1N	13.5 µM (active)
O=C(Oc1cccnc1)c1ccc([N+](=O)[O-])cc1Cl	inactive
COc1ccc(C2c3[nH]c4ccccc4c3C[C@H]3C(=O)N(C4CCN(Cc5ccccc5)CC4)CC(=O)N23)cc1OC (stereo partly drawn)	inactive
COc1cccc(/C=N/N2C(=O)CSC2=S)c1O	1.2 µM (active)
CC1CCCN(S(=O)(=O)c2ccc(C(=O)Nc3nnc(-c4ccco4)o3)cc2)C1 (stereo not drawn)	inactive
Cc1ccc(-c2nc3ccccc3s2)cc1NC(=S)NC(=O)/C=C/c1ccco1	inactive
O=C(CSc1ccc2c(c1)OCCO2)Nc1ccc2c(c1)OCO2	inactive
CC(=O)Nc1ccc(S(=O)(=O)N2C3CCCC2CC(NC(=O)C2CCCCC2)C3)cc1 (stereo not drawn)	inactive

SMILES	Potency
CN1C(=O)/C(=C2\SC(=S)N(NC(=O)c3cccnc3)C2=O)c2ccccc21	15.1 µM (active)
COC(=O)c1c(-c2ccc3ccccc3c2)csc1NC(=O)Cc1ccc(OC)c(OC)c1	inactive
CCN1C(=O)c2cccc3c(S(=O)(=O)N(C(C)=O)c4ccc(OC(C)=O)cc4)ccc1c23	12 µM (active)
Cc1nc2ncccn2c1-c1csc(Nc2ccccc2)n1	2.39 µM (active)
COC(=O)c1ccc(C23CC4(C2)[C@H](CN(CC2CCCCC2)[C@@H]4c2ccccc2)C3c2ccc(Cl)nc2)cc1 (stereo partly drawn)	inactive
O=C(NC1CC1)c1ccc2nc(-c3ccco3)c(-c3ccco3)nc2c1	8.49 µM (active)
CC(=O)Oc1ccc2nonc2c1OC(C)=O	inactive
COCCNC(=O)CCC(=O)NNc1nc2ccccc2c2nc(-c3ccccc3)nn12	inactive
Fc1ccc(-c2ccc(CNCc3ccccn3)o2)cc1	15.1 µM (active)
COCCNC(=O)c1cccc(OC2CCN(Cc3ccc(F)cc3OC)CC2)c1	inactive
O=C(COC(=O)c1n[nH]c(=O)c2ccccc12)Nc1cccc(S(=O)(=O)N2CCOCC2)c1	inactive
Cc1ccc(OCCSc2nc3ccccc3n2CCC(=O)O)c(C(C)C)c1	inactive
COc1cc(N)c(Cl)cc1C(=O)N[C@H]1CCN(CCCOc2ccc(F)cc2)C[C@H]1OC	inactive
O=C(CSc1nnc2c(n1)[nH]c1ccccc12)Nc1cccc(S(=O)(=O)N2CCOCC2)c1	inactive
CN(C)C1=C2C=CC=CC2/C(=C2/C=Cc3ccccc32)C=C1 (stereo not drawn)	15.1 µM (active)
O=S(=O)(Nc1cccc(-c2cn3cccnc3n2)c1)c1ccc(F)cc1	15.1 µM (active)
COc1cc(NC(=O)c2ccccc2Cl)ccc1NC(=O)c1cccs1	inactive
COc1cc(C(=O)Nc2cccc(NC(=O)c3cccs3)c2)cc(OC)c1OC	inactive
O=C(Cn1ccc(=O)[nH]c1=O)Nc1nccs1	inactive
O=C(NC(=S)Nc1ccccc1N1CCCCC1)c1ccco1	inactive
CC(=O)Nc1ccc(S(=O)(=O)O)c2cc(S(=O)(=O)O)c(N=Nc3ccc(N=Nc4ccc(S(=O)(=O)O)cc4)c4ccc(S(=O)(=O)O)cc34)c(O)c12	1.69 µM (active)

SMILES	Potency
COc1ccc(C(NC(C)=O)c2ccc3cccnc3c2O)cc1OC (stereo not drawn)	1.35 µM (active)
CN(CC(=O)Nc1cccc(F)c1)C(=O)c1ccc(COc2ccccc2)cc1	inactive
CCN(CC)c1ccc(/C=C/c2c(C)cnc3ccc(C)cc23)cc1	8.49 µM (active)
O=C(Cn1c(C(=O)N2CCc3ccccc3C2)cc2sccc21)c1ccccc1	inactive
Cc1[nH]c2ccc(C(=O)OC(C)C(=O)N(C)c3ccccc3)cc2c1C (stereo not drawn)	inactive
O=c1c(O)cccc2cc(O)c(O)c(O)c12	15.1 µM (active)
CCOc1ccc2[nH]cc(-c3csc(N)n3)c2c1	12 µM (active)
CCOc1ccc(CCN2C(=O)C(=O)N([C@@H](Cc3ccccc3)CN3CCC[C@H]3CN3C(=O)C(=O)NC[C@@H]3Cc3ccccc3)C[C@@H]2Cc2ccccc2)cc1	inactive
CN(C)CCNc1ccc2ncn3c4ccc(O)cc4c(=O)c1c23	1.9 µM (active)
O=C1c2cccc(Sc3ccccc3)c2C(=O)c2c(Sc3ccccc3)cccc21	3.79 µM (active)
Cc1cccc(Nc2nnc(SCC(=O)NCC3CCCO3)s2)c1 (stereo not drawn)	15.1 µM (active)
CCOC(=O)Cc1nnc(NC(=O)C(CC)Sc2nnc3c4ccccc4n(C)c3n2)s1 (stereo not drawn)	13.5 µM (active)
Cc1cccc(NC(=S)N(CCN2CCOCC2)Cc2cc3cc4c(cc3[nH]c2=O)OCCO4)c1	inactive
CCc1ccc2nc3nc(C)cc(C)c3c(N)c2c1	10.7 µM (active)
CC1(C)CC2CC(C)(CN2/C=N/c2sc3c(c2C#N)CC(C)(C)NC3(C)C)C1 (stereo not drawn)	inactive
N#C/C(=C\c1ccc(OC(=O)c2ccc(Cl)s2)cc1)c1nc2ccccc2[nH]1	inactive
O=C(O)CSCc1nc2cccnc2n1C1CCCCC1	inactive
CC12CC3(C)CC(C)(C1)CC(C(=O)NC(=S)N1CCOCC1)(C2)C3	inactive
Cn1c(=O)n(CCO)c(=O)c2c1nc(Br)n2Cc1ccccc1	inactive
COc1cccc(C(=O)Nc2cccc(-c3ccc4nncn4n3)c2)c1OC	13.5 µM (active)
CC(C)N=c1cc2n(-c3ccc(Cl)cc3)c3ccccc3nc-2cc1Nc1ccc(Cl)cc1	3.38 µM (active)
